# According to PubChem BioAssay (Tox21):
# Values joined by “and” are separate entries in the source; they are usually repeats but may differ in a detail not shown here. Equal entries are not always repeated. Records with an inconclusive call do not appear. Where a call stands in place of a potency, no number is given. A number with no mark means an inactive call. Active and inactive are the calls of the source. Calls come from the whole dose curve; as a rule, active = well fitted cell-killing curve with a large enough effect in the repeat runs; inconclusive = weak or mixed curves, or effect the other way; inactive = no such curve, though single readings can be large or run the other way.
# Test: qHTS assay for identifying genotoxic compounds that show differential cytotoxicity against isogenic chicken DT40 cell lines with known DNA damage response pathways - Rev3 mutant cell line (AID 743014); note: nearly all actives have a fitted effect of over 55% in size
# Conditions: chicken DT40 Rev3-/- viability, CellTiter-Glo, 40 h; series mostly up to 68.4 µM
# Excerpt: National Center for Advancing Translational Sciences [NCATS]
# NIH Chemical Genomics Center [NCGC]
# U.S. Environmental Protection Agency [EPA]
# National Institutes of Environmental Health Sciences [NIEHS]
# National Toxicology Program [NTP]
# U.S. Food and Drug Administration [FDA]
# DNA repair pathways play a critical role in cellular homeostasis by repairing DNA damage induced by endogenous processes and xenobiotics. Isogenic chicken DT40 cell lines deficient in different DNA repair pathways can be used to identify genotoxic compounds and aid in characterizing the nature of the DNA damage induced. Two DNA repair-deficient cell lines with disrupted genes, Rad54/Ku70 or Rev3, were used to screen the Tox21 10K compound library. Possible genotoxicity was based on the presence of a significant increase in cytotoxicity in one or more of the DNA repair-deficient cell lines compared to that observed in the parental DNA repair-proficient cell line. CellTiter Glo viability assay (Promega, Madison, WI) was used to measure cell viability in these cells after compound treatment. This assay includes the data from the Rev3 mutant cell line.
# Tox21 Assay Protocol Summary:
# 300 DT40 mutant cells in 5 uL/well were dispensed into white, solid-bottom 1536-well plates using a Multidrop Combi (ThermoFisher Scientific, Waltham, MA) dispenser. After the assay plates were incubated at 37 C/5% CO2 for approximately 0.5 hour, 23 nL of compounds dissolved in DMSO, positive controls or DMSO only was transferred into the assay plate by a pintool work station (Kalypsys, San Diego, CA). The assay plates were incubated at 37 C/5% CO2 for 40 hours. After 5 uL per well of CellTiter-Glo reagent was added into each well of the assay plates, the plates were incubated for 30 min at room temperature and the luminescence intensity of the plates was measured using a ViewLux (PerkinElmer, Shelton, CT) plate reader.
# Potency is the fitted concentration of half-maximal effect.
Compound,Potency,"activity, negative = cytotoxicity"
CCN(CC)CCc1c[nH]c2ccccc12,inactive,
CC(Cc1ccc(OCC(=O)O)cc1)NCC(O)c1csc(C(F)(F)F)n1 (stereo not given),inactive,
N#Cc1c[nH]cc1-c1cccc2c1OC(F)(F)O2,8.63 µM (active),
c1ccc2c(c1)cc1ccc3cccc4ccc2c1c34,inactive,
C=CCBr,inactive,
CC(=O)O.CC(=O)O.CC(=O)O.CC(=O)O.CC(=O)O.CC(=O)O.CC(=O)O.O.O.[Cr].[Cr].[Cr],inactive,
N#Cc1ccc(N(CC(N)=O)CC(F)(F)F)cc1C(F)(F)F,inactive,
CCCCN(CCCC)C(=S)[S-].CCCCN(CCCC)C(=S)[S-].[Ni+2],inactive,
C#CCO,inactive,
CC(O)C(=O)[O][Hg][c]1ccccc1 (stereo not given),0.217 µM (active),
C#CC1(O)CCCCC1,inactive,
COc1ccc2c3c1O[C@H]1[C@H](O)CC[C@H]4[C@@H](C2)N(C)CC[C@@]341,inactive,
Nc1cc(Cl)ccc1Cl,inactive,
Nc1nc(N)c(N)c(N)n1,inactive,
CC(=O)[O][Pb]([c]1ccccc1)([c]1ccccc1)[c]1ccccc1,0.122 µM (active),
CSC1=N[C@@](C)(c2ccccc2)C(=O)N1Nc1ccccc1,1.72 µM (active),
CC1(C)[C@H](/C=C2\CCSC2=O)[C@@H]1C(=O)OCc1coc(Cc2ccccc2)c1,5.45 µM (active),
O=S1OCC2C(CO1)C1(Cl)C(Cl)=C(Cl)C2(Cl)C1(Cl)Cl (stereo not given),30.7 µM (active) and 34.3 µM (active),
N#Cc1c2ccccc2cc2ccccc12,inactive,
CC(C)N(C(=O)CCl)c1ccccc1,2.17 µM (active) and 3.86 µM (active),

Compound,Potency,"activity, negative = cytotoxicity"
O=C(O)[C@H](O)[C@@H](O)C(=O)O,inactive,
Cc1ccn2nc(S(=O)(=O)Nc3c(F)cccc3F)nc2n1,inactive,
Cc1cc(C2CC2)nc(Nc2ccccc2)n1,30.6 µM (active),
CC(=O)[O-].CC(=O)[O-].CC(=O)[O-].[Sb+3],,0.291% [at 8.53 µM]
CCOP(=S)(OCC)SC(CCl)N1C(=O)c2ccccc2C1=O (stereo not given),43.3 µM (active),
C#CCC1=C(C)C(OC(=O)C2C(C=C(C)C)C2(C)C)CC1=O (stereo not given),30.4 µM (active),
CC(Cc1ccc2c(c1)OCO2)NO (stereo not given),inactive,
COC(=O)C(C)N(C(=O)c1ccco1)c1c(C)cccc1C (stereo not given),54.4 µM (active),
ClC(Cl)C(Cl)(Cl)Cl,inactive,
CCOP(=O)(Sc1ccccc1)Sc1ccccc1,inactive,
O=[N+]([O-])[O-].[Tl+],1.09 µM (active),
OCC(Br)CBr (stereo not given),inactive,
Clc1ccc(C(c2ccc(Cl)cc2)C(Cl)Cl)cc1,17.5 µM (active) and 3.86 µM (active),
O.O.O.O.O.O.O=S(=O)([O-])[O-].[Ni+2],26.1 µM (active),
O=NN(CCO)CCO,inactive,
COC(=O)c1ccccc1S(=O)(=O)NC(=O)Nc1nc(C)nc(OC)n1,inactive,
CCn1cc[n+](C)c1 (tested in a mixture with another compound),inactive,
CN/C(=N\[N+](=O)[O-])NCc1cnc(Cl)s1,inactive,
CCCCC(CC)COC(=O)OOC(C)(C)C (stereo not given),inactive,
CCC[CH2][Sn]([CH2]CCC)([O]C(C)=O)[O]C(C)=O,30.9 µM (active),
